Compound activity: PubChem BioAssay, National Center for Advancing Translational Sciences (NCATS)
A selection: hits, their analogues and other compounds. The true share with any hit is near 7.3%.
HCMV inh: human cytomegalovirus inhibition; HFF cells, HCMV-luciferase reporter, 72 h; active compounds read low; 410,000 tested, 4.5% active; AID 1259415; activity change, negative = inhibition, % at 57.5 µM; in the data active = activity change below about -60%; inconclusive = no clear call, values can overlap the other calls; inactive = above about -39%
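HFF cells seeded 16 h at 37C, treated with compounds, infected with luciferase-reporter HCMV at MOI 1 PFU/cell; luciferase read at 72 h post infection, normalized to buffer-only and Salinomycin controls.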
Vaccinia Venus: inhibitors of vaccinia virus (Venus reporter). Vaccinia virus Venus reporter expression, fluorescence. Potency, µM (doses to about 36.5 µM), hits mostly inhibitors. 330,000 tested, 0.46% active; calls by dose curve; tested in A549 cells; note: nearly all actives have a fitted effect of over 30% in size
FMDV inh: foot and mouth disease virus antiviral activity | FMDV antiviral cell-based qHTS | Potency, µM (top dose mostly 57.9 µM), usual class: inhibitors | 410,000 tested, 1.2% active; calls by dose curve; tested in HEK293T cells; note: read-out not given here; nearly all actives have a fitted effect of over 45% in size
HCV inh: inhibitors of hepatitis C virus infection | Huh7.5.1 HCVcc-Cre infection, luciferase reporter, 44 h | Potency, µM (top dose mostly 41.8 µM), hits mostly inhibitors | 340,000 tested, 3.4% active; active = well fitted inhibition curve with a large enough effect; inconclusive = small, poorly fitted or top-dose-only effect, or another doubt; inactive = no such curve, though single readings can be large or run the other way
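A cell-based infection assay in which seeded cells (1,000 per well) receive test compound after 4 h, are inoculated with HCVcc-Cre at approximately 0.5 moi, and are incubated 44 h before luminescence detection.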
Vaccinia mCherry: inhibitors of vaccinia virus infection (mCherry reporter signal); Vaccinia virus mCherry reporter infection, fluorescence; Potency, µM (highest dose often 36.5 µM), most hits filed as inhibitors; 310,000 tested, 0.63% active; AID 720579; calls by dose curve; tested in A549 cells; note: nearly all actives have a fitted effect of over 35% in size
Numbers stand for hits; 0 = inactive; ? = inconclusive; - = no result given; ! = repeats disagree; [ ] = another dose, or the depositor's remark.

SMILES	HCMV inh	Vaccinia Venus	FMDV inh	HCV inh	Vaccinia mCherry
O=C(NCCn1cc(SCc2ccccc2)c2ccccc21)c1ccccc1F	0	0	?	11.2µM	0
C/C(=N/NC(=O)NC12CC3CC(CC(C3)C1)C2)c1ccccc1	-62.0	-	0	?	-
CCOC(=O)C1CCCN(S(=O)(=O)c2ccc(Cl)nc2)C1 (configuration not stated)	0	?	0	0	14µM
CCN(C(=S)Nc1cccc2ccccc12)c1ccccc1	0	0	0	-	0
Cc1nc(Cl)c(C(=O)NC(=O)Nc2cccc(C(F)(F)F)c2)c(C)c1[N+](=O)[O-]	0	0	22µM	0	0
CN(CC(=O)Nc1ccc(Cl)c(C(F)(F)F)c1)C(=O)C1CC(=O)N(Cc2ccco2)C1 (configuration not stated)	-90	0	0	0	0
Cn1c2c(c(=O)n(C)c1=O)C(c1ccccc1OC(F)F)C1=C(CCCC1=O)N2 (configuration not stated)	0	-	0	2.8µM	-
Cc1ccc(/C=C2\CCOC2=O)cc1	0	0	0	0	0
CCOc1ccccc1CNC(=O)C1CCN(c2nnc(C)c3c(C)n(-c4ccc(C)cc4)nc23)CC1	-86	11µM	?	11µM	11µM
Cc1ccc(/C=C2/CNC/C(=C/c3ccc(C)cc3)C2=O)cc1	0	?	?	8.91µM	?
CCOC(=O)N1CCC(NC(=O)c2cnn(-c3cccc(C)c3)c2-n2cccc2)CC1	0	0	?	-	0
NC(=O)CC(NC(=O)c1ccccc1)c1ccc(N2CCN(c3ccccc3)CC2)c([N+](=O)[O-])c1 (configuration not stated)	-66	?	?	?	?
CC1(C)CC(=O)C(CS(=O)(=O)c2ccccc2)=C(Cl)C1	-68	-	0	0	-
Clc1cccc(-n2ncc3c(NCCC4=CCCCC4)ncnc32)c1	0	0	0	-	0
O=C(NNC(=O)c1cccnc1SCc1cccc([N+](=O)[O-])c1)c1cccnc1	0	0	0	0	0
Cc1ccc(OCc2ccc(-c3ccccc3)cc2)c([N+](=O)[O-])n1	-83	0	0	?	0
CCCCCc1ccc(-c2cn(CCc3c[nH]c4ccccc34)nn2)cc1	-61	?	0	?	0
Cc1ccc(C)c(CSc2cn(CCNC(=O)c3cccs3)c3ccccc23)c1	-83.4	0	?	-	0
NC(=O)CC(NC(=O)c1ccccc1)c1ccc(N2CCCCCC2)c([N+](=O)[O-])c1 (configuration not stated)	0	0	0	?	0
Cc1ccc(C(=O)Nc2ccc(Nc3ccccc3)cc2)cc1C	0	0	0	?	?
Cc1cccc(C)c1NC(=O)c1ccc([N+](=O)[O-])s1	?	?	0	10µM	?
CCOc1ccc2nc(NC3=NC(c4ccc(OC)cc4)CC(=O)N3)nc(C)c2c1 (configuration not stated)	-70	0	-	8.9µM	0
Cc1ccc(S(=O)(=O)N(C)C)cc1NC(=O)CCNC(=O)c1ccco1	0	0	0	0	0
CCCn1c(=O)c(C(=O)NCc2ccccc2Cl)c(O)c2ccccc21	0	0	0	12.6µM	0
Cc1ccc(F)c(S(=O)(=O)NC(=O)C2(C)CCN2C(=O)CC2CCCCC2)c1 (configuration not stated)	0	0	0	-	0
SMILES	HCMV inh	Vaccinia Venus	FMDV inh	HCV inh	Vaccinia mCherry
CCOC(=O)c1cnc(Nc2nc3ccccc3o2)nc1CSc1ncccn1	-	0	0	0	0
Cc1cccc(NC(=O)c2ccc([N+](=O)[O-])s2)n1	-77.7	-	0	0	-
COc1ccc(CN(C)C(=O)CCc2ccc(S(=O)(=O)N3CCCCCC3)cc2)c(OC)c1	0	-	0	?	-
COc1ccc2cc(CCNC(=O)c3cccc([N+](=O)[O-])c3)c(=O)[nH]c2c1	?	-	?	0	-
COc1cc2c(=O)n(Cc3ccccc3)c(=O)n(CC(=O)NCCc3ccccc3)c2cc1OC	0	0	0	?	0
COC(=O)C1=C(c2ccc(OCc3ccccc3)cc2)C[C@@H]2CC[C@H]1N2C(=O)NCc1ccc(OC)c(OC)c1	-61	?	?	10µM	?
Cc1ccc(NC(=O)c2ccc(NC(=O)c3ccccc3)cc2)cc1C	?	10µM	?	-	?
O=S(=O)(c1cccc(C(F)(F)F)c1)N1CCC(Oc2ccc(-n3cnnn3)cc2)CC1	?	?	?	-	0
O=C(c1ccccc1)n1nc(-c2ccco2)nc1NCc1ccccc1Cl	0	0	0	-	0
C=Cn1ccnc1P(=S)(c1ccc(Cl)cc1)c1nccn1C=C	-76	0	0	0	0
COc1ccccc1NC(=S)NC(=O)CCc1ccccc1	0	0	0	0	0
Cc1c(-c2cccc(NC(=O)Nc3ccc(Cl)cc3)c2)nc2ncccn12	-85.8	0	0	-	0
Cc1nnc(N2CCCC(C(=O)NCc3ccccc3F)C2)c2nn(-c3ccccc3)c(C)c12 (configuration not stated)	0	-	0	0	-
NC(=O)c1sc2nc(-c3ccccc3)c3c(c2c1N)CCCC3	-60.6	-	?	0	-
COc1cc(NC(=S)NC(=O)CCc2ccccc2)cc(OC)c1	-84.0	0	0	-	0
CC1(C)CC(NC(=O)Cc2ccccc2)CC(C)(C)N1	0	-	0	0	-
CCOc1ccc(CNC(=O)C2CCN(c3nnc(C)c4c(C)n(-c5ccc(C)cc5)nc34)CC2)cc1	-74	-	?	13µM	-
c1ccc2c(CSc3ncnc4nc[nH]c34)cccc2c1	-69	0	?	?	0
COC(=O)C(Nc1cc(OC)ccc1OC)(c1cccc(OC)c1)C(Nc1cc(OC)ccc1OC)c1ccc(Br)cc1 (configuration not stated)	0	-	-	-	-
COc1ccc(CN(C)C(=O)/C=C/c2ccc(S(=O)(=O)N3CCCCCC3)cc2)cc1	?	?	?	11µM	?
O=C(NCCn1ccc2ccccc21)c1cccc([N+](=O)[O-])c1	-80.2	0	0	0	0
COc1ccc(S(=O)(=O)N2CCCC(C(=O)NC3CC3)C2)cc1Cl (configuration not stated)	0	0	0	0	0
Cc1nn(-c2nccs2)c2c1C(=O)CC(C)(C)C2Br (configuration not stated)	-70.1	?	0	0	0
CCCc1cc(=O)[nH]c(Nc2ccccc2O)n1	0	0	0	-	0
CN(CCCNC(=O)c1cc2c(Cl)nc3ccccc3c2s1)Cc1ccccc1	?	?	0	12.6µM	0
O=C(NC1CCCCC1)[C@@H]1CC=C[C@@H]2CCN(Cc3ccc(Cl)c(Cl)c3)C(=O)[C@@H]21	-	0	-	-	0
